Test in all cases: protein-binding microarray (PBM); PBM: ~300 nM protein, 6 mM HEPES pH 7.8, 80 mM KCl, 0.5 mM EDTA, 0.5 mM EGTA, 6% glycerol, 35 ng/ul poly-dIdC, 1% milk, 1 h, room temperature; Ap Aiptasia and Nv Nematostella (sea anemones) / Co Capsaspora / Aq Amphimedon (sponge) / Dm Drosophila / Hu human; RHD is the Rel homology domain; high values mean tight binding
What all share (details): dsDNA, one strand shown

One experiment addresses T1, GST-Ap-NF-kB RHD (Exaiptasia pallida (Aiptasia), UniProt A0A913YAJ5 2-422).
T1 sequence: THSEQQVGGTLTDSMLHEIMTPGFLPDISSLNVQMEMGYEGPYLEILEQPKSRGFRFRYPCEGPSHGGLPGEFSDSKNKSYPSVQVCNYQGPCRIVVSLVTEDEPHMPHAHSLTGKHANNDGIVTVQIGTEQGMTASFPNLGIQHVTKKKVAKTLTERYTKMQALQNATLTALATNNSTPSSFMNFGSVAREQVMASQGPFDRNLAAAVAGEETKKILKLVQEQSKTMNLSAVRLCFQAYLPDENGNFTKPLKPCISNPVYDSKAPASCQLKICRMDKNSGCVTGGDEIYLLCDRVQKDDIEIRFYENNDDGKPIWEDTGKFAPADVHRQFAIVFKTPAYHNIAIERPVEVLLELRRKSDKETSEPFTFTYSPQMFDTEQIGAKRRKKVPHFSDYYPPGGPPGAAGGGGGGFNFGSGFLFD

Experiment [1] deals with T2, GST-Nv-NF-kB (Cys allele) (Nematostella vectensis, UniProt E5G601 2-411).
T2 sequence: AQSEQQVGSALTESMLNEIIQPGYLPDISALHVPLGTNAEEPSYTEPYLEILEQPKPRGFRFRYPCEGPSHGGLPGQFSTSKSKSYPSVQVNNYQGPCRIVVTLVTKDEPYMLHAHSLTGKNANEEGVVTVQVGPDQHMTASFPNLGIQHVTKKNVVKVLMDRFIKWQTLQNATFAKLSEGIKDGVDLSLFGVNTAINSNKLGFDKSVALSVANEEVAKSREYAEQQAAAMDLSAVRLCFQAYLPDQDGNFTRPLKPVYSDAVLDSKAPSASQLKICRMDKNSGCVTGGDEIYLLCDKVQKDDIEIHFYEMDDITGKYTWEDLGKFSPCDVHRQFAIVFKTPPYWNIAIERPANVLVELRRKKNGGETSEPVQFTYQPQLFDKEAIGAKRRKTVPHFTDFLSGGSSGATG

Experiment [2] addresses T3, GST-Nv-NF-kB (Ser allele) (Nematostella vectensis, UniProt A7UNT2 2-411).
T3 sequence: T2 sequence with Q21R, C66S, S207N, E215Q, V217A, E225K, A268E, D399E

In the next experiment the target is T4, GST-Dm-Relish (Drosophila melanogaster, UniProt Q94527 99-473).
T4 sequence: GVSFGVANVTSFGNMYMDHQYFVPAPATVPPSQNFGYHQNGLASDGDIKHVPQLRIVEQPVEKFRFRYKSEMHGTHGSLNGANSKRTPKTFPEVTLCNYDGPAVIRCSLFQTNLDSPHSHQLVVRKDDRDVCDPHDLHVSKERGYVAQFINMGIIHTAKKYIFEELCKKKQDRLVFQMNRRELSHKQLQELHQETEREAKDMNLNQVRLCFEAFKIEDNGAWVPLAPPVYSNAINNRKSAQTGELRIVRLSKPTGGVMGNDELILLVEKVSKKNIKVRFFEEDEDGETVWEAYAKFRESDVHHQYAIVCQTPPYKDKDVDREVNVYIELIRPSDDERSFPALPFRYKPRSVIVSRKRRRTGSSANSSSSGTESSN

A further experiment addresses T5, GST-Aq-NF-kB (Amphimedon queenslandica, UniProt A9Y5G7 2-389).
T5 sequence: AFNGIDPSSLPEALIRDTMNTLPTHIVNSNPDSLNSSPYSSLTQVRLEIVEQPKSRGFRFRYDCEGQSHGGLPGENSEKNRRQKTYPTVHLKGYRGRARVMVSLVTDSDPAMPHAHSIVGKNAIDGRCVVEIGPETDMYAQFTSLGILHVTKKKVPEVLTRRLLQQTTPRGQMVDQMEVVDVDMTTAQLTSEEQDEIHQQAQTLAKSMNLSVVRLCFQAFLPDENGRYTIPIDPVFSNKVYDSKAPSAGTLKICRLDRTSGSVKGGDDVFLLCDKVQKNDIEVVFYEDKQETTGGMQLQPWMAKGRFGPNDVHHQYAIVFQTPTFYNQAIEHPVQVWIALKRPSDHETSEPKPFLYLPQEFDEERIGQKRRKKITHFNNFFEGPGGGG

In a further experiment the target is GST-Hu-p50 (Homo sapiens, UniProt P19838 7-356).
Sequence of GST-Hu-p50 (P19838 7-356): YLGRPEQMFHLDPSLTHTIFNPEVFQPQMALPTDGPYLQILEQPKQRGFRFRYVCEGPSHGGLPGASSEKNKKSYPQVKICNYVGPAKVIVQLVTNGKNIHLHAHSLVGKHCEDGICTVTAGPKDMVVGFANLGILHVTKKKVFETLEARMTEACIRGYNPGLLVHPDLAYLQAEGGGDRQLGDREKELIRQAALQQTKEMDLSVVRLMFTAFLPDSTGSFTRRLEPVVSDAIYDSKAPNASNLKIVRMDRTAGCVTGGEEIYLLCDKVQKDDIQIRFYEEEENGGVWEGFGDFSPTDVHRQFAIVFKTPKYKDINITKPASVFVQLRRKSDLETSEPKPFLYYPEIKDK
The target in another experiment is T6, GST-Co-NF-kB (Capsaspora owczarzaki, UniProt F1ARL5 200-546).
T6 sequence: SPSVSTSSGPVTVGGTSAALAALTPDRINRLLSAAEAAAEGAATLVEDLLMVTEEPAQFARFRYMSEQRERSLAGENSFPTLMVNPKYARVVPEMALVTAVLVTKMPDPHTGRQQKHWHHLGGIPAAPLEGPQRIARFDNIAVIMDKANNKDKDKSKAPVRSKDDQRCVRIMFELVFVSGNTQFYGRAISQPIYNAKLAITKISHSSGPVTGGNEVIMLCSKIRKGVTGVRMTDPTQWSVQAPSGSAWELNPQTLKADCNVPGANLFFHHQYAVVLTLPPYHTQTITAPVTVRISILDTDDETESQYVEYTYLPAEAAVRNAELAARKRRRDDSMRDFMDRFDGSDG

Positions count from the first letter of the chain named.

Regarding “CCGATTAACATCAAGGGAACCCCTGATGTTAATCGGGTCTTGATTCGCTTGACGCTGCTG”, the binding signal with GST-Ap-NF-kB RHD was 5.4 z-score; in experiment [1], 3.13 z-score; in experiment [2], 1.95 z-score; with GST-Dm-Relish it was 9.38 z-score; with GST-Aq-NF-kB, 5.18 z-score; with GST-Hu-p50 it was 3.12 z-score.
With “CCGATTAACATCAGAAACTCCCATGATGTTAATCGGGTCTTGATTCGCTTGACGCTGCTG”, the binding signal in the experiment with GST-Ap-NF-kB RHD was found to be 3.34 z-score; in experiment [1] it was 3.45 z-score; in experiment [2], 2.93 z-score; with GST-Dm-Relish, 3.38 z-score; in the experiment with GST-Aq-NF-kB it was 3.7 z-score; with GST-Hu-p50, 2.9 z-score.
As to “CCGATTAACATCAGGGTTTTTAGTGATGTTAATCGGGTCTTGATTCGCTTGACGCTGCTG”, the binding signal is 2.02 z-score with GST-Ap-NF-kB RHD; 1.3 z-score in experiment [1]; 2.09 z-score in experiment [2]; 2.9 z-score with GST-Dm-Relish; 2.58 z-score with GST-Aq-NF-kB; 1.99 z-score with GST-Hu-p50.
For “CCGATTAACATCAGGCCATTCCCTGATGTTAATCGGGTCTTGATTCGCTTGACGCTGCTG”, the binding signal is 1.39 z-score with GST-Ap-NF-kB RHD; 2.63 z-score in experiment [1]; 1.77 z-score in experiment [2]; 2.6 z-score with GST-Dm-Relish; 4.37 z-score with GST-Aq-NF-kB; 1.79 z-score in the experiment with GST-Hu-p50.
In the case of “CCGATTAACATCAGGGATTGCCCTGATGTTAATCGGGTCTTGATTCGCTTGACGCTGCTG”, the binding signal with GST-Ap-NF-kB RHD was determined as 4.32 z-score; in experiment [1], 3.8 z-score; in experiment [2] it was 1.87 z-score; with GST-Dm-Relish, 5.25 z-score; with GST-Aq-NF-kB, 6.11 z-score; in the experiment with GST-Hu-p50 it was 2.54 z-score.
Regarding “CCGATTAACATCAGGGAAAAACATGATGTTAATCGGGTCTTGATTCGCTTGACGCTGCTG”, the binding signal in the experiment with GST-Ap-NF-kB RHD was found to be 3.76 z-score; in experiment [1] it was 5.03 z-score; in experiment [2], 7.18 z-score; in the experiment with GST-Co-NF-kB, 5.51 z-score; in the experiment with GST-Dm-Relish, 6.52 z-score; with GST-Aq-NF-kB, 5.27 z-score. This sequence yielded a binding signal with GST-Hu-p50 of 4.03 z-score.
In the case of “CCGATTAACATCAGGGAGGTACCTGATGTTAATCGGGTCTTGATTCGCTTGACGCTGCTG”, the binding signal is 3.34 z-score in the experiment with GST-Ap-NF-kB RHD; 2.59 z-score in experiment [1]; 2.93 z-score in experiment [2]; 5.13 z-score with GST-Dm-Relish; 3.92 z-score with GST-Aq-NF-kB; 2.03 z-score with GST-Hu-p50.
In the case of “CCGATTAACATCAAAAAAGTACCTGATGTTAATCGGGTCTTGATTCGCTTGACGCTGCTG”, the binding signal in the experiment with GST-Ap-NF-kB RHD was determined as 4.63 z-score; in experiment [1], 7.84 z-score; in experiment [2], 11.4 z-score; with GST-Dm-Relish, 9.37 z-score; with GST-Aq-NF-kB, 5.47 z-score; with GST-Hu-p50, 5.8 z-score.
Take “CCGATTAACATCAGGGGCTTCACTGATGTTAATCGGGTCTTGATTCGCTTGACGCTGCTG”: the binding signal turned out to be 3.16 z-score in the experiment with GST-Ap-NF-kB RHD; 3.35 z-score in experiment [1]; 2.69 z-score in experiment [2]; 7.68 z-score with GST-Dm-Relish; 4.89 z-score with GST-Aq-NF-kB; 4.01 z-score with GST-Hu-p50.
As for “CCGATTAACATCAGGGAATTCCCTGATGTTAATCGGGTCTTGATTCGCTTGACGCTGCTG”, the binding signal was 12 z-score with GST-Ap-NF-kB RHD; 12.7 z-score in experiment [1]; 11.4 z-score in experiment [2]; 7.25 z-score in the experiment with GST-Co-NF-kB; 10 z-score with GST-Dm-Relish; 12.2 z-score with GST-Aq-NF-kB. This sequence displayed a binding signal in the experiment with GST-Hu-p50 of 7.9 z-score.
In the case of “CCGATTAACATCACGGTAATTCCTGATGTTAATCGGGTCTTGATTCGCTTGACGCTGCTG”, the binding signal with GST-Ap-NF-kB RHD is 1.42 z-score; in experiment [1], 2.05 z-score; in experiment [2], 2.65 z-score; with GST-Dm-Relish it was 5.3 z-score; with GST-Aq-NF-kB, 4.04 z-score; in the experiment with GST-Hu-p50, 1.7 z-score.

Values taken from publication PMC5700166.
